Assay results reported in paper PMC5540273 (PLoS ONE, 2017).
Several values for one entry are separate records, joined by “and”; a condition that tells them apart may be missing. Equal entries are not always repeated. Where two headings read alike, the source gives them in different places.

Tests used:
PAK4 = settings: concentration: 1 μM, replicates: in singlicate; n = 1
PAK6 = settings: concentration: 1 μM, replicates: in singlicate, n = 1
PAK7 = settings: concentration: 1 μM, replicates: in singlicate, n = 1
PCTK1 = system: T1, PCTK1; settings: concentration: 1 μM, replicates: in singlicate, n = 1
T1 construct: gene CDK16

PCTK2 = system: T2, PCTK2; settings: concentration: 1 μM, replicates: in singlicate, n = 1
T2 construct: gene CDK17

PCTK3 = system: T3, PCTK3; settings: concentration: 1 μM, replicates: in singlicate; n = 1
T3 construct: gene CDK18

PDGFRA = settings: concentration: 1 μM, replicates: in singlicate; n = 1
PDGFRB = settings: concentration: 1 μM, replicates: in singlicate, n = 1
PDPK1 = settings: concentration: 1 μM, replicates: in singlicate; n = 1
PFTAIRE2 = settings: concentration: 1 μM, replicates: in singlicate, n = 1
PFTK1 = system: T4, PFTK1; settings: concentration: 1 μM, replicates: in singlicate, n = 1
T4 construct: gene CDK14

PHKG1 = settings: concentration: 1 μM, replicates: in singlicate; n = 1
PHKG2 = settings: concentration: 1 μM, replicates: in singlicate, n = 1
PIK3C2B = settings: concentration: 1 μM, replicates: in singlicate; n = 1
PIK3C2G = settings: concentration: 1 μM, replicates: in singlicate, n = 1
PIK3CA = settings: concentration: 1 μM, replicates: in singlicate; n = 1
PIK3CB = settings: concentration: 1 μM, replicates: in singlicate; n = 1
PIK3CD = settings: concentration: 1 μM, replicates: in singlicate, n = 1
PIK3CG = settings: concentration: 1 μM, replicates: in singlicate; n = 1
PIK4CB = system: T5, PIK4CB; settings: concentration: 1 μM, replicates: in singlicate, n = 1
T5 construct: gene PI4KB
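Further: KINOMEscan kinase panel screen.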

Cc1c2ccc(N(C)c3ccnc(Nc4cccc(S(N)(=O)=O)c4)n3)cc2nn1Cc1ccccc1.Cl.Cl [GW787226]
%Inh (PAK4): 0% | %Inh (PAK6): 0% | %Inh (PAK7): 10% | %Inh (PCTK1): 0% | %Inh (PCTK2): 0% | %Inh (PCTK3): 4% | %Inh (PDGFRA): 99.7% | %Inh (PDGFRB): 100% | %Inh (PDPK1): 0% | %Inh (PFTAIRE2): 0% | %Inh (PFTK1): 27% | %Inh (PHKG1): 0% | %Inh (PHKG2): 0% | %Inh (PIK3C2B): 5% | %Inh (PIK3C2G): 0% | %Inh (PIK3CA): 0% | %Inh (PIK3CB): 0% | %Inh (PIK3CD): 0% | %Inh (PIK3CG): 0% | %Inh (PIK4CB): 0%

CCn1cnc2c(N)ncnc21 [GW345098]
%Inh (PAK4): 6% | %Inh (PAK6): 13% | %Inh (PAK7): 11% | %Inh (PCTK1): 0% | %Inh (PCTK2): 0% | %Inh (PCTK3): 0% | %Inh (PDGFRA): 0% | %Inh (PDGFRB): 24% | %Inh (PDPK1): 11% | %Inh (PFTAIRE2): 3% | %Inh (PFTK1): 2% | %Inh (PHKG1): 4% | %Inh (PHKG2): 13% | %Inh (PIK3C2B): 27% | %Inh (PIK3C2G): 31% | %Inh (PIK3CA): 29% | %Inh (PIK3CB): 0% | %Inh (PIK3CD): 0% | %Inh (PIK3CG): 21% | %Inh (PIK4CB): 1%

NCC(NC(=O)c1cc(-c2cn[nH]c2)c(-c2ccnc3[nH]ccc23)s1)c1ccccc1.O=C(O)C(F)(F)F.O=C(O)C(F)(F)F (stereo not shown) [GSK1325775]
%Inh (PAK4): 50% | %Inh (PAK6): 74% | %Inh (PAK7): 74% | %Inh (PCTK1): 15% | %Inh (PCTK2): 9% | %Inh (PCTK3): 0% | %Inh (PDGFRA): 26% | %Inh (PDGFRB): 61% | %Inh (PDPK1): 0% | %Inh (PFTAIRE2): 17% | %Inh (PFTK1): 21% | %Inh (PHKG1): 18% | %Inh (PHKG2): 26% | %Inh (PIK3C2B): 0% | %Inh (PIK3C2G): 0% | %Inh (PIK3CA): 0% | %Inh (PIK3CB): 0% | %Inh (PIK3CD): 24% | %Inh (PIK3CG): 3% | %Inh (PIK4CB): 26%

N#Cc1ccc(-c2cc(-c3c[nH]nc3-c3ccccn3)ccn2)cc1 [GW693028]
%Inh (PAK4): 0% | %Inh (PAK6): 0% | %Inh (PAK7): 11% | %Inh (PCTK1): 0% | %Inh (PCTK2): 0% | %Inh (PCTK3): 33% | %Inh (PDGFRA): 0% | %Inh (PDGFRB): 7% | %Inh (PDPK1): 0% | %Inh (PFTAIRE2): 0% | %Inh (PFTK1): 19% | %Inh (PHKG1): 0% | %Inh (PHKG2): 0% | %Inh (PIK3C2B): 0% | %Inh (PIK3C2G): 0% | %Inh (PIK3CA): 0% | %Inh (PIK3CB): 0% | %Inh (PIK3CD): 0% | %Inh (PIK3CG): 0% | %Inh (PIK4CB): 0%

Cl.Nc1ncnc2occ(-c3ccc(NC(=O)Nc4cc(C(F)(F)F)ccc4F)cc3)c12 [SB-707548]
%Inh (PAK4): 9% | %Inh (PAK6): 6% | %Inh (PAK7): 26% | %Inh (PCTK1): 11% | %Inh (PCTK2): 80% | %Inh (PCTK3): 67% | %Inh (PDGFRA): 99.8% | %Inh (PDGFRB): 100% | %Inh (PDPK1): 33% | %Inh (PFTAIRE2): 68% | %Inh (PFTK1): 79% | %Inh (PHKG1): 0% | %Inh (PHKG2): 8% | %Inh (PIK3C2B): 0% | %Inh (PIK3C2G): 23% | %Inh (PIK3CA): 0% | %Inh (PIK3CB): 8% | %Inh (PIK3CD): 27% | %Inh (PIK3CG): 6% | %Inh (PIK4CB): 0%

COc1ccc(Nc2nccc(N3CCC(NC(=O)Nc4cccc(C(C)=O)c4)C3)n2)cc1 (stereo not shown) [GSK1379731]
%Inh (PAK4): 0% | %Inh (PAK6): 13% | %Inh (PAK7): 0% | %Inh (PCTK1): 9% | %Inh (PCTK2): 0% | %Inh (PCTK3): 18% | %Inh (PDGFRA): 0% | %Inh (PDGFRB): 38% | %Inh (PDPK1): 7% | %Inh (PFTAIRE2): 9% | %Inh (PFTK1): 3% | %Inh (PHKG1): 0% | %Inh (PHKG2): 0% | %Inh (PIK3C2B): 0% | %Inh (PIK3C2G): 0% | %Inh (PIK3CA): 0% | %Inh (PIK3CB): 0% | %Inh (PIK3CD): 0% | %Inh (PIK3CG): 0% | %Inh (PIK4CB): 0%

O=c1cc(N2CCOCC2)nc2n(Cc3cccc(C(F)(F)F)c3)ccn12 [GSK2297543]
%Inh (PAK4): 0% | %Inh (PAK6): 0% | %Inh (PAK7): 0% | %Inh (PCTK1): 6% | %Inh (PCTK2): 0% | %Inh (PCTK3): 1% | %Inh (PDGFRA): 11% | %Inh (PDGFRB): 22% | %Inh (PDPK1): 0% | %Inh (PFTAIRE2): 17% | %Inh (PFTK1): 12% | %Inh (PHKG1): 0% | %Inh (PHKG2): 4% | %Inh (PIK3C2B): 0% | %Inh (PIK3C2G): 0% | %Inh (PIK3CA): 0% | %Inh (PIK3CB): 96.5% | %Inh (PIK3CD): 28% | %Inh (PIK3CG): 8% | %Inh (PIK4CB): 0%

CC(C)(CN)c1nc(-c2ccc(Cl)c(O)c2)c(-c2ccncc2)[nH]1.O=C(O)C(F)(F)F [SB-477794]
%Inh (PAK4): 0% | %Inh (PAK6; 1 µM): 10% and 0% | %Inh (PAK7; 1 µM): 21% and 25% | %Inh (PCTK1; 1 µM): 4% and 0% | %Inh (PCTK2; 1 µM): 99.7% and 0% | %Inh (PCTK3): 0% | %Inh (PDGFRA): 59% | %Inh (PDGFRB; 1 µM): 99.5% and 98.1% | %Inh (PDPK1): 0% | %Inh (PFTAIRE2; 1 µM): 14% and 7% | %Inh (PFTK1; 1 µM): 6% and 3% | %Inh (PHKG1): 0% | %Inh (PHKG2; 1 µM): 12% and 0% | %Inh (PIK3C2B): 0% | %Inh (PIK3C2G; 1 µM): 0% and 5% | %Inh (PIK3CA): 0% | %Inh (PIK3CB): 0% | %Inh (PIK3CD; 1 µM): 20% and 5% | %Inh (PIK3CG): 0% | %Inh (PIK4CB; 1 µM): 25% and 0%
